In PubChem BioAssay:
For part of these data: Measured potencies and affinities stand elsewhere. Calls of active or inactive are those of the source.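 The calls were made as follows, unless noted: active = primary screen hit whose fluorescence ratio, in both repeats, exceeds the weak agonist control mean by 3 SD; inactive = the rest.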

Assays:
[1] = test system: TRPC4 beta (transient receptor potential cation channel C4), mouse; experiment: activators of mouse TRPC4 channel, confirmation, cell-based, Fluo4 calcium, HEK293 TRPC4beta/mu-opioid, duplicates, 10 µM (AID 2426;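 active = fluorescence ratio normalized to control raised more than 50% in primary screen plus both repeat runs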;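 as to activation: percent rise of integrated ratio over buffer wells lacking compound which define 0%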); conditions: Fluo4 calcium fluorescence, at 10 µM; stronger effect = higher value
[2] = test system: transient receptor potential cation channel C4 beta (TRPC4), mouse; experiment: activators of mouse TRPC4 channel, confirmation, cell-based, second round, Fluo4, HEK293 TRPC4beta/mu-opioid, 1 µM (AID 2461;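 active = primary screen active and over 50% activation in each of two duplicate runs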;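 as to activation: 0% = wells without test compound as baseline of integrated fluorescence ratio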); conditions: Fluo4 calcium fluorescence, at 1 µM; stronger effect = higher value
[3] = test system: TRPC4 (transient receptor potential cation channel C4 beta), mouse; experiment: positive allosteric modulators of mouse TRPC4, confirmation, cell-based, second round, Fluo-4, HEK293 TRPC4beta/mu-opioid, 1 µM (AID 2554); conditions: DAMGO EC20, Fluo-4 calcium flux, at 1 µM; stronger effect = higher value
[4] = test system: TRPC4 beta (transient receptor potential cation channel C4), mouse; experiment: positive allosteric modulators of mouse TRPC4, confirmation, cell-based, Fluo-4, HEK293 TRPC4beta/mu-opioid (AID 2555;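 active = primary screen hit whose calcium fluorescence ratio, in both repeats, exceeds the weak agonist control mean by 3 SD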); conditions: DAMGO EC20, Fluo-4 calcium flux, at 10 µM; stronger effect = higher value
[5] = molecular target: Short transient receptor potential channel 4 (Mus musculus) (UniProt Q9QUQ5); experiment: inhibitors of mouse TRPC4 channel, confirmation, cell-based, Fluo4, HEK293 TRPC4beta/mu-opioid (AID 2636;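 active = calcium signal cut by more than 3 SD below the full-agonist control yet still positive, in both repeats and the earlier primary screen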); conditions: DAMGO, Fluo4 calcium flux, at 10 µM; stronger effect = higher value
[6] = molecular target: Short transient receptor potential channel 4 (Mus musculus) (UniProt Q9QUQ5); experiment: inhibitors of mouse TRPC4 channel, confirmation, cell-based, second round, Fluo4, HEK293 TRPC4beta/mu-opioid, 1 µM (AID 2637;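 active = calcium signal ratio cut to more than 3 SD under the fully stimulated control mean yet still positive, in both repeats and the primary screen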); conditions: Fluo4 calcium flux, DAMGO, at 1 µM; stronger effect = higher value
[7] = molecular target: Short transient receptor potential channel 4 (Mus musculus) (UniProt Q9QUQ5); experiment: TRPC4 positive allosteric modulators, dose response, cell-based, HEK293 TRPC4/mu-opioid, Fluo-4 calcium, EC20 DAMGO (AID 434941;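 active = earlier screen potentiator hit that boosts the TRPC4 ion channel at some dose, with a dose response; inactive = no potentiation, no dose response, or not a prior hit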;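 also: calcium entry triggered by an EC20 dose of DAMGO at the co-expressed mu-opioid receptor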)
[8] = molecular target: Short transient receptor potential channel 4 (Mus musculus) (UniProt Q9QUQ5); experiment: mouse TRPC4 channel inhibitors, dose response, cell-based, HEK293 TRPC4/mu-opioid, Fluo-4 calcium (AID 434942;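 active = primary screen inhibitor hit that blocks the TRPC4 channel at some tested dose, yielding a dose curve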)
[9] = molecular target: Short transient receptor potential channel 6 (Mus musculus) (UniProt Q61143); experiment: inhibition of mouse TRPC6 channel, confirmation, selectivity assay for TRPC4 inhibitor project, cell-based, HEK293, membrane potential dye, duplicate (AID 434948;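 active = active in primary screen and both duplicates, each dropping signal beyond three positive-control SD with fluorescence still positive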); conditions: HEK293 TRPC6, membrane potential dye fluorescence, at 10 µM, stimulated with maximal-effect acetylcholine; stronger effect = higher value
[10] = molecular target: Short transient receptor potential channel 6 (Mus musculus) (UniProt Q61143); experiment: activation of mouse TRPC6 channel, confirmation, selectivity assay for TRPC4 activator project, cell-based, HEK293, membrane potential dye, duplicate (AID 434950;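 active = membrane potential signal rise above negative control mean plus 3 SD in both duplicates, also active in the earlier TRPC4 screen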;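 as to activation: 0% = buffer only wells and 100% = acetylcholine maximal-effect wells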); conditions: HEK293 TRPC6, membrane potential fluorescence, at 10 µM; stronger effect = higher value
[11] = molecular target: Short transient receptor potential channel 6 (Mus musculus) (UniProt Q61143); experiment: TRPC6 potentiation by TRPC4 potentiator hits, confirmation, selectivity assay for TRPC4 potentiator project, HEK293 cells, membrane potential dye, duplicate (AID 434952;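 active = compound raising the membrane signal above positive-control mean plus 3 SD in both repeats, and a primary screen hit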); conditions: HEK293 TRPC6, membrane potential dye fluorescence, at 10 µM, maximal acetylcholine added after compound; stronger effect = higher value
[12] = molecular target: Short transient receptor potential channel 4 (Mus musculus) (UniProt Q9QUQ5); experiment: calcium flux activators in TRPC4/5HT1a cells, counter-screen for TRPC4 activator project, cell-based, second counter screen, HEK293 TRPC4/5HT1a, Fluo-4 (AID 434977;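 active = calcium signal rise above buffer-control mean plus 5 SD in both duplicates, and also a hit in the primary screen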;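 as to activation: plate controls were assay buffer for no effect and maximal serotonin response for full effect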); conditions: Fluo-4 calcium flux, at 10 µM; stronger effect = higher value
[13] = calcium flux inhibitors in TRPC4/5HT1a cells, confirmation, counter-screen for TRPC4 inhibitor project, cell-based, second counter screen, HEK293 TRPC4/5HT1a, Fluo-4 (AID 434978;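 active = primary screen active whose calcium signal fell more than 3 SD beyond the full-serotonin control mean in both duplicate plates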;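 also: serotonin given first at submaximal then at maximal dose after compound preincubation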); conditions: Fluo-4 calcium flux, at 10 µM, serotonin added to trigger calcium flux; stronger effect = higher value
[14] = test system: TRPC4 (mouse), co-expressed with 5HT1a in HEK293; experiment: calcium flux potentiators in TRPC4/5HT1a cells, confirmation, counter-screen for TRPC4 potentiator project, cell-based, second counter screen, HEK293 TRPC4/5HT1a, Fluo-4 (AID 434979;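 active = signal rise over 3 SD above mean of control wells given weak agonist, in both repeats and first screen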); conditions: Fluo-4 calcium flux, at 10 µM, serotonin added at its EC20 dose; stronger effect = higher value
[15] = calcium flux activation in mu-opioid HEK293 cells, confirmation, counter-screen for TRPC4 activator project, cell-based, HEK293 mu-opioid receptor line (AID 449723;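 active = hit in primary screen, with calcium signal over 5 SD above buffer well mean in both duplicates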;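 also: counter screen cells carry the mu-opioid receptor alone and lack TRPC4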); conditions: Fluo-4 calcium fluorescence, at 10 µM; stronger effect = higher value
[16] = calcium flux enhancement in mu-opioid HEK293 cells, confirmation, counter-screen for TRPC4 allosteric potentiator project, cell-based, HEK293 mu-opioid receptor line (AID 449724;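 active = calcium signal rise more than 3 SD above the low-dose agonist control mean, in both duplicate plates and the primary screen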); conditions: Fluo-4 calcium flux, at 10 µM, compound added before EC20 DAMGO stimulus; stronger effect = higher value

Chain of Short transient receptor potential channel 4 (Mus musculus) (Q9QUQ5 whole entry, looked up): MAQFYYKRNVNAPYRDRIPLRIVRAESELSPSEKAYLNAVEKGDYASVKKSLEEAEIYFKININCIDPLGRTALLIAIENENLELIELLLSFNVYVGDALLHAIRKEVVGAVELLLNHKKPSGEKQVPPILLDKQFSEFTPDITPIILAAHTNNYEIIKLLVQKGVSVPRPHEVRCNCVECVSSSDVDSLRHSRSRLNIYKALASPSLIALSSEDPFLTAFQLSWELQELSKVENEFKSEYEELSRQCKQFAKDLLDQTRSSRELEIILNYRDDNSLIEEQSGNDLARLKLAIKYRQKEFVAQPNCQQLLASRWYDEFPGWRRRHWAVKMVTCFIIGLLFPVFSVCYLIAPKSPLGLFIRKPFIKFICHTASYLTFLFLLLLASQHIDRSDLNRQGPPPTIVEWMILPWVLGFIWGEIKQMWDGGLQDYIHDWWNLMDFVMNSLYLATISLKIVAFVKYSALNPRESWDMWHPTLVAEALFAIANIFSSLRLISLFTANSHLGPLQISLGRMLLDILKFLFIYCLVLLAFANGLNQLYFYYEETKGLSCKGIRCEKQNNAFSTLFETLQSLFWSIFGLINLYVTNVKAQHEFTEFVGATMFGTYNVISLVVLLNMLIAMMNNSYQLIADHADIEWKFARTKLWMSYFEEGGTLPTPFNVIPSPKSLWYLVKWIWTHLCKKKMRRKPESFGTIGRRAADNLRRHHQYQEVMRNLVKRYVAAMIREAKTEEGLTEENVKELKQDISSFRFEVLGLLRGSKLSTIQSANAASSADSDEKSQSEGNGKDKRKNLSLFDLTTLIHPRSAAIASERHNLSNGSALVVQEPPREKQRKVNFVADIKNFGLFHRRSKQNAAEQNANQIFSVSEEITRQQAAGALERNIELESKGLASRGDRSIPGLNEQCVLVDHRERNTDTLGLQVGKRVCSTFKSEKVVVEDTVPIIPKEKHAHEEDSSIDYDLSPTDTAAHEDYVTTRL
Chain of Short transient receptor potential channel 6 (Mus musculus) (Q61143 whole entry, looked up): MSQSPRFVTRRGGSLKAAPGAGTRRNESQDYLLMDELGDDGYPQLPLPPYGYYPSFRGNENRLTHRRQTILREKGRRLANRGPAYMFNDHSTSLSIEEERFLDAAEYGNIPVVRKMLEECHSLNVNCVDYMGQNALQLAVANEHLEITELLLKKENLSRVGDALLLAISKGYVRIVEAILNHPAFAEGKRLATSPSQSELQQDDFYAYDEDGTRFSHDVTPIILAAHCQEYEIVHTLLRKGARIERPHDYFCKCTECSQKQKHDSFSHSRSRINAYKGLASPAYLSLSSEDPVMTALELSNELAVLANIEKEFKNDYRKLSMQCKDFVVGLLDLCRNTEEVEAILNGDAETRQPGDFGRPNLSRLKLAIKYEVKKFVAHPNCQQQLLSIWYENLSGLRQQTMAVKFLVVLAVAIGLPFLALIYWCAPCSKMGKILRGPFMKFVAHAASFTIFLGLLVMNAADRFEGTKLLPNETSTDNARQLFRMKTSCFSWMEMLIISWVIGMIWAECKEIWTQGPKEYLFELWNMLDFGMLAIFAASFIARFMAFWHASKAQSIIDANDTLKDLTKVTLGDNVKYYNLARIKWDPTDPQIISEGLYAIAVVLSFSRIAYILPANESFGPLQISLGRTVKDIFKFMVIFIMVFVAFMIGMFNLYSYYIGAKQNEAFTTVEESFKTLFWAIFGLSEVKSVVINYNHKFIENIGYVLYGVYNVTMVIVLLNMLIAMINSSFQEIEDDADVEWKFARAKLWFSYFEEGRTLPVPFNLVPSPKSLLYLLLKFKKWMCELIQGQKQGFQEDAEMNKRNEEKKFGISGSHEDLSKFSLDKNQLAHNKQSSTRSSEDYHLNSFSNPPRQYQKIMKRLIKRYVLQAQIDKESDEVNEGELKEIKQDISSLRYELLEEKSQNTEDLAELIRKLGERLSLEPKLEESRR

CN(C)CCNC(=O)c1scc2c1CCCC2
active: activation [10] 41.5% | activation [12] 19.6%
inactive: outcome [1] | outcome [2] | outcome [3] | outcome [4] | outcome [5] | outcome [6] | outcome [7] | outcome [8] | outcome [9] | outcome [11] | outcome [13] | outcome [14] | outcome [15] | outcome [16]

COc1ccc(-n2nc(C(=O)NCC(=O)NCCCN3CC(C)CC(C)C3)c3ccccc3c2=O)cc1Cl (stereo not given)
inactive: outcome [1] | outcome [2] | outcome [3] | outcome [4] | outcome [5] | outcome [6] | outcome [7] | outcome [8] | outcome [9] | outcome [10] | outcome [11] | outcome [13] | outcome [14] | outcome [15] | outcome [16]
active: activation [12] 12.2%

CC(=O)c1c(C)nn(CC(=O)NC2CCCN(Cc3ccc(CC(C)C)cc3)C2)c1C (stereo not given)
active: activation [1] 122% | activation [10] 34.5% | activation [12] 50.2%
inactive: outcome [2] | outcome [3] | outcome [4] | outcome [5] | outcome [6] | outcome [7] | outcome [8] | outcome [9] | outcome [11] | outcome [13] | outcome [14] | outcome [15] | outcome [16]

NC(=O)C1CCCN(CCc2ccccc2)C1 (stereo not given)
inactive: outcome [3] | outcome [4] | outcome [5] | outcome [6] | outcome [7] | outcome [8] | outcome [9] | outcome [10] | outcome [11] | outcome [13] | outcome [14] | outcome [15] | outcome [16]
active: activation [1] 157% | activation [2] 133% | activation [12] 74.3%

CCN(CC)CCCNC(=O)c1cc2c(-c3ccc(Cl)cc3)nn(C)c2s1
active: potentiation [3] 13% | activation [12] 12.6% | potentiation [14] 31.3%
inactive: outcome [1] | outcome [2] | outcome [4] | outcome [5] | outcome [6] | outcome [7] | outcome [8] | outcome [9] | outcome [10] | outcome [11] | outcome [13] | outcome [15] | outcome [16]

Cn1c(N2CCN(C(=O)Nc3ccc(C(F)(F)F)cc3)CC2)nc2ccccc21
inactive: outcome [2] | outcome [3] | outcome [4] | outcome [5] | outcome [6] | outcome [7] | outcome [8] | outcome [9] | outcome [10] | outcome [11] | outcome [13] | outcome [14] | outcome [15] | outcome [16]
active: activation [1] 81% | activation [12] 31.2%

CN1CCC(=O)N([C@H](CSc2ccc(Br)cc2)Cc2ccccc2)CC1
active: activation [10] 33%
inactive: outcome [1] | outcome [2] | outcome [3] | outcome [4] | outcome [5] | outcome [6] | outcome [7] | outcome [8] | outcome [9] | outcome [11] | outcome [12] | outcome [13] | outcome [14] | outcome [15] | outcome [16]

Clc1cc(Cl)cc(C2=NC(Cc3ccccc3)CO2)c1 (stereo not given)
active: activation [1] 110% | activation [10] 25% | activation [12] 30.6%
inactive: outcome [2] | outcome [3] | outcome [4] | outcome [5] | outcome [6] | outcome [7] | outcome [8] | outcome [9] | outcome [11] | outcome [13] | outcome [14] | outcome [15] | outcome [16]

CN(C)C(CNC(=O)Cc1ccc([N+](=O)[O-])cc1)c1ccccc1 (stereo not given)
active: activation [1] 161% | activation [2] 124%
inactive: outcome [3] | outcome [4] | outcome [5] | outcome [6] | outcome [7] | outcome [8] | outcome [9] | outcome [10] | outcome [11] | outcome [12] | outcome [13] | outcome [14] | outcome [15] | outcome [16]

CN(C)CCCN(C(=O)c1ccc(S(=O)(=O)N2CCCCCC2)cc1)c1nc2c(F)cc(F)cc2s1
inactive: outcome [2] | outcome [3] | outcome [4] | outcome [5] | outcome [6] | outcome [7] | outcome [8] | outcome [9] | outcome [10] | outcome [11] | outcome [12] | outcome [13] | outcome [14] | outcome [15] | outcome [16]
active: activation [1] 133%

CC(C)(C)c1cc(O)c(C(C)(C)C)cc1O
inactive: outcome [2] | outcome [3] | outcome [4] | outcome [5] | outcome [6] | outcome [7] | outcome [8] | outcome [9] | outcome [10] | outcome [11] | outcome [13] | outcome [14] | outcome [16]
active: activation [1] 100% | activation [12] 55.9% | activation [15] 47.1%

Cc1cccc(OCCOCCN2CCNCC2)c1C
active: activation [1] 167% | activation [2] 69% | activation [10] 35% | activation [12] 65.6%
inactive: outcome [3] | outcome [4] | outcome [5] | outcome [6] | outcome [7] | outcome [8] | outcome [9] | outcome [11] | outcome [13] | outcome [14] | outcome [15] | outcome [16]

COc1ccc(C)c(NC(=O)NCCc2cnc[nH]2)c1
inactive: outcome [2] | outcome [3] | outcome [4] | outcome [5] | outcome [6] | outcome [7] | outcome [8] | outcome [9] | outcome [11] | outcome [13] | outcome [14] | outcome [15] | outcome [16]
active: activation [1] 152% | activation [10] 33% | activation [12] 56.4%

CC(Nc1nc(N2CCNCC2)nc2ccccc12)c1ccccc1 (stereo not given)
active: activation [12] 16.7%
inactive: outcome [1] | outcome [2] | outcome [3] | outcome [4] | outcome [5] | outcome [6] | outcome [7] | outcome [8] | outcome [9] | outcome [10] | outcome [11] | outcome [13] | outcome [14] | outcome [15] | outcome [16]

CCCCC(=O)NC(=S)NNC(=O)c1ccc(Cl)cc1Cl
inactive: outcome [2] | outcome [3] | outcome [4] | outcome [5] | outcome [6] | outcome [7] | outcome [8] | outcome [9] | outcome [11] | outcome [13] | outcome [14] | outcome [16]
active: activation [1] 196% | activation [10] 31.5% | activation [12] 76.5% | activation [15] 43.7%
